# Many of the other results were omitted from the sample, so the strongest signals are more common in it than they were.
# Tests used:
# Assay in all cases: glycan array binding signal (z-score within array); higher = stronger binding
# Conditions in all cases: glycan notation: IUPAC condensed, linker removed
# [1] = molecular target: Fuc(a1-2)Gal(b1-3)GalNAc(a1-3)[Fuc(a1-2)]Gal(b1-4)Glc
# In short: (§1)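 The binding signal is a Z-score computed within each array. Data were drawn from 3228 arrays in the Consortium for Functional Glycomics database, restricted to those with a known protein sequence. Scores were averaged over arrays of the same protein sequence at different concentrations or buffers, and over linkers, and negative values can be taken as non-binding.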
# [2] = molecular target: Fuc(a1-2)Gal(b1-3)GlcNAc
# In short: as §1
# [3] = molecular target: Fuc(a1-2)Gal(b1-3)GlcNAc(b1-3)[Neu5Ac(a2-6)Gal(b1-4)GlcNAc(b1-6)]Gal(b1-4)Glc
# In short: as §1
# [4] = molecular target: Fuc(a1-2)Gal(b1-3)[Fuc(a1-4)]GlcNAc(b1-3)[Fuc(a1-3)[Gal(b1-4)]GlcNAc(b1-6)]Gal(b1-4)Glc
# In short: as §1
# [5] = molecular target: Fuc(a1-2)Gal(b1-4)GlcNAc(b1-2)Man
# In short: as §1
# [6] = molecular target: Fuc(a1-2)Gal(b1-4)GlcNAc(b1-2)[Fuc(a1-2)Gal(b1-4)GlcNAc(b1-4)]Man(a1-3)[Fuc(a1-2)Gal(b1-4)GlcNAc(b1-2)Man(a1-6)]Man(b1-4)GlcNAc(b1-4)GlcNAc
# In short: as §1
# [7] = molecular target: Fuc(a1-2)Gal(b1-4)GlcNAc(b1-3)[Fuc(a1-3)[Gal(b1-4)]GlcNAc(b1-6)]Gal(b1-4)Glc
# In short: as §1
# [8] = molecular target: Fuc(a1-2)[GalNAc(a1-3)]Gal(b1-4)GlcNAc(b1-6)GalNAc
# In short: as §1
# [9] = molecular target: Fuc(a1-3)[Gal(b1-4)]GlcNAc(b1-2)Man(a1-3)[Fuc(a1-3)[Gal(b1-4)]GlcNAc(b1-2)Man(a1-6)]Man(b1-4)GlcNAc(b1-4)[Fuc(a1-6)]GlcNAc
# In short: as §1
# [10] = molecular target: Fuc(a1-3)[Gal(b1-4)]GlcNAc(b1-6)[Gal(b1-3)GlcNAc(b1-3)]Gal(b1-4)Glc
# In short: as §1
# [11] = molecular target: Fuc(a1-3)[GalNAc(b1-4)]GlcNAc
# In short: as §1
# [12] = molecular target: Fuc(a1-4)GlcNAc
# In short: as §1
# [13] = molecular target: Gal(a1-3)Gal(b1-4)GlcNAc(b1-6)GalNAc
# In short: as §1
# [14] = molecular target: Gal(a1-3)GalNAc
# In short: as §1
# [15] = molecular target: Gal(b1-3)GalNAc(b1-4)Gal(b1-4)Glc
# In short: as §1
# [16] = molecular target: Gal(b1-3)GlcNAc(b1-3)Gal(b1-4)GlcNAc(b1-6)[Gal(b1-3)GlcNAc(b1-3)]Gal(b1-4)Glc
# In short: as §1
# [17] = molecular target: Gal(b1-3)GlcNAc(b1-3)Gal(b1-4)[Fuc(a1-3)]GlcNAc(b1-6)[Gal(b1-3)GlcNAc(b1-3)]Gal(b1-4)Glc
# In short: as §1
# [18] = molecular target: Gal(b1-3)[GlcNAc(b1-6)]GalNAc
# In short: as §1
# [19] = molecular target: Gal(b1-4)GlcNAc(b1-2)[Gal(b1-4)GlcNAc(b1-6)]Man(a1-6)[GlcNAc(b1-4)][Gal(b1-4)GlcNAc(b1-2)Man(a1-3)]Man(b1-4)GlcNAc(b1-4)GlcNAc
# In short: as §1
# [20] = molecular target: Gal(b1-4)GlcNAc(b1-3)Gal(b1-4)Glc
# In short: as §1
# [21] = molecular target: Gal(b1-4)GlcNAc(b1-3)Gal(b1-4)GlcNAc(b1-3)Gal(b1-4)GlcNAc(b1-3)Gal(b1-4)GlcNAc(b1-3)Gal(b1-4)GlcNAc(b1-2)Man(a1-3)[Gal(b1-4)GlcNAc(b1-3)Gal(b1-4)GlcNAc(b1-3)Gal(b1-4)GlcNAc(b1-3)Gal(b1-4)GlcNAc(b1-3)Gal(b1-4)GlcNAc(b1-2)Man(a1-6)]Man(b1-4)GlcNAc(b1-4)GlcNAc
# In short: as §1
# [22] = molecular target: Gal(b1-4)GlcNAc(b1-3)Gal(b1-4)[Fuc(a1-3)]GlcNAc(b1-3)Gal(b1-4)[Fuc(a1-3)]GlcNAc
# In short: as §1
# [23] = molecular target: Gal(b1-4)GlcNAc(b1-6)Gal(b1-4)GlcNAc
# In short: as §1
# [24] = molecular target: Gal3S(b1-4)Glc
# In short: as §1
# [25] = molecular target: Gal3S(b1-4)[Fuc(a1-3)]GlcNAc
# In short: as §1
# [26] = molecular target: Gal6S(b1-4)GlcNAc6S
# In short: as §1
# [27] = molecular target: Glc(a1-6)Glc(a1-6)Glc(a1-6)Glc
# In short: as §1
# [28] = molecular target: GlcNAc(b1-3)Gal(b1-4)GlcNAc(b1-2)Man(a1-3)[GlcNAc(b1-3)Gal(b1-4)GlcNAc(b1-2)Man(a1-6)]Man(b1-4)GlcNAc(b1-4)GlcNAc
# In short: as §1
# [29] = molecular target: GlcNAc(b1-3)Gal(b1-4)GlcNAc(b1-3)Gal(b1-4)GlcNAc
# In short: as §1
# [30] = molecular target: GlcNAc(b1-3)Gal(b1-4)GlcNAc(b1-3)Gal(b1-4)GlcNAc(b1-2)[GlcNAc(b1-3)Gal(b1-4)GlcNAc(b1-3)Gal(b1-4)GlcNAc(b1-6)]Man(a1-6)[GlcNAc(b1-3)Gal(b1-4)GlcNAc(b1-3)Gal(b1-4)GlcNAc(b1-2)Man(a1-3)]Man(b1-4)GlcNAc(b1-4)[Fuc(a1-6)]GlcNAc
# In short: as §1
# [31] = molecular target: GlcNAc(b1-3)Gal(b1-4)GlcNAc(b1-3)Gal(b1-4)GlcNAc(b1-3)Gal(b1-4)GlcNAc(b1-2)Man(a1-3)[GlcNAc(b1-3)Gal(b1-4)GlcNAc(b1-3)Gal(b1-4)GlcNAc(b1-3)Gal(b1-4)GlcNAc(b1-2)Man(a1-6)]Man(b1-4)GlcNAc(b1-4)[Fuc(a1-6)]GlcNAc
# In short: as §1
# [32] = molecular target: GlcNAc(b1-3)Gal(b1-4)GlcNAc(b1-3)Gal(b1-4)GlcNAc(b1-3)Gal(b1-4)GlcNAc(b1-2)[GlcNAc(b1-3)Gal(b1-4)GlcNAc(b1-3)Gal(b1-4)GlcNAc(b1-3)Gal(b1-4)GlcNAc(b1-6)]Man(a1-6)[GlcNAc(b1-3)Gal(b1-4)GlcNAc(b1-3)Gal(b1-4)GlcNAc(b1-3)Gal(b1-4)GlcNAc(b1-2)Man(a1-3)]Man(b1-4)GlcNAc(b1-4)[Fuc(a1-6)]GlcNAc
# In short: as §1
# [33] = molecular target: GlcNAc(b1-4)GlcNAc
# In short: as §1
# [34] = molecular target: GlcNAc(b1-4)[GlcNAc(b1-6)]GalNAc
# In short: as §1
# [35] = molecular target: GlcNAc(b1-6)Gal(b1-4)GlcNAc
# In short: as §1
# [36] = molecular target: Man(a1-2)Man(a1-2)Man(a1-6)[Man(a1-3)]Man
# In short: as §1
# [37] = molecular target: Man(a1-3)[Man(a1-6)]Man(b1-4)GlcNAc(b1-4)GlcNAc
# In short: as §1
# [38] = molecular target: Man(b1-4)GlcNAc
# In short: as §1
# [39] = molecular target: Neu5Ac(a2-3)Gal
# In short: as §1
# [40] = molecular target: Neu5Ac(a2-3)Gal(b1-3)GalNAc6S
# In short: as §1
# [41] = molecular target: Neu5Ac(a2-3)Gal(b1-3)GlcNAc(b1-3)Gal(b1-4)GlcNAc
# In short: as §1
# [42] = molecular target: Neu5Ac(a2-3)Gal(b1-4)GlcNAc(b1-2)Man(a1-3)[Neu5Ac(a2-6)Gal(b1-4)GlcNAc(b1-2)Man(a1-6)]Man(b1-4)GlcNAc(b1-4)GlcNAc
# In short: as §1
# [43] = molecular target: Neu5Ac(a2-3)Gal(b1-4)GlcNAc(b1-3)Gal(b1-4)GlcNAc(b1-2)Man(a1-3)[Neu5Ac(a2-3)Gal(b1-4)GlcNAc(b1-3)Gal(b1-4)GlcNAc(b1-2)Man(a1-6)]Man(b1-4)GlcNAc(b1-4)GlcNAc
# In short: as §1
# [44] = molecular target: Neu5Ac(a2-3)Gal(b1-4)[Fuc(a1-3)]GlcNAc(b1-2)Man
# In short: as §1
# [45] = molecular target: Neu5Ac(a2-8)Neu5Ac
# In short: as §1
# [46] = molecular target: Neu5Ac(a2-8)Neu5Ac(a2-8)Neu5Ac
# In short: as §1
# [47] = molecular target: Neu5Gc(a2-3)Gal(b1-4)GlcNAc
# In short: as §1
binder,measurement,setting,value
Epf (Streptococcus pyogenes) (protein) GDHGPEFNGVMVVKAAEAEELPDDLMNFKGTWEVSADGSSGRFFSKGATDSYVFHLIPAKDVKKPGWREHNEVKDSYIKIDKQSIAARYKTSTTAPYSVAFKVNTKSLIKDHDYKITFEQGQIASGITVDYRIGSAFNKTTDDSFKISDESKYASNVKIEGEEQGFKQREQGDKTISFRTLKEGPMSLVLLSKVEKKPQGDLDVEFKNLKIIDVTNPSQLDKGVAYVGNKNVQLTLKSDDGRTNFEGDEISLFNSRGELLQTVTVTKDQQNPISITLSEDQAKSLKNKEKLKVSIKQKQSKKTSKDFFFEVGIDPKVEAKQKEKLLELDKVKKQIEDSINGDAWLPEKPVDLQGDHGLSAWSHPQFEK,glycan array binding signal (z-score),[1],-0.202
same,glycan array binding signal (z-score),[2],-0.175
same,glycan array binding signal (z-score),[3],0.514
same,glycan array binding signal (z-score),[4],3.33
same,glycan array binding signal (z-score),[5],0.654
same,glycan array binding signal (z-score),[6],-0.184
same,glycan array binding signal (z-score),[7],2.21
same,glycan array binding signal (z-score),[8],-0.052
same,glycan array binding signal (z-score),[9],-0.996
same,glycan array binding signal (z-score),[10],-2.21
same,glycan array binding signal (z-score),[11],2.73
same,glycan array binding signal (z-score),[12],-0.354
same,glycan array binding signal (z-score),[13],-1.75
same,glycan array binding signal (z-score),[14],0.627
same,glycan array binding signal (z-score),[15],-0.182
same,glycan array binding signal (z-score),[16],2.25
same,glycan array binding signal (z-score),[17],3.16
same,glycan array binding signal (z-score),[18],0.807
same,glycan array binding signal (z-score),[19],3.4
same,glycan array binding signal (z-score),[20],-1.14
same,glycan array binding signal (z-score),[21],2.53
same,glycan array binding signal (z-score),[22],-1.31
same,glycan array binding signal (z-score),[23],-0.547
same,glycan array binding signal (z-score),[24],1.73
same,glycan array binding signal (z-score),[25],1
same,glycan array binding signal (z-score),[26],2.34
same,glycan array binding signal (z-score),[27],0
same,glycan array binding signal (z-score),[28],-0.562
same,glycan array binding signal (z-score),[29],0.659
same,glycan array binding signal (z-score),[30],0.082
same,glycan array binding signal (z-score),[31],2.18
same,glycan array binding signal (z-score),[32],2.85
same,glycan array binding signal (z-score),[33],-1.32
same,glycan array binding signal (z-score),[34],3.11
same,glycan array binding signal (z-score),[35],-0.433
same,glycan array binding signal (z-score),[36],1.01
same,glycan array binding signal (z-score),[37],0.659
same,glycan array binding signal (z-score),[38],-0.471
same,glycan array binding signal (z-score),[39],-0.169
same,glycan array binding signal (z-score),[40],1.65
same,glycan array binding signal (z-score),[41],-1.25
same,glycan array binding signal (z-score),[42],-0.643
same,glycan array binding signal (z-score),[43],1.33
same,glycan array binding signal (z-score),[44],-1.48
same,glycan array binding signal (z-score),[45],0.246
same,glycan array binding signal (z-score),[46],-0.377
same,glycan array binding signal (z-score),[47],0.422

# From the supplement of paper PMC8728848
